High-throughput results deposited in PubChem BioAssay by several laboratories.
TIM10 inh: growth inhibitors of TIM10 yeast strain; 330,000 tested, 1.4% active; inhibition, % at 10 µM; AID 463195; S. cerevisiae TIM10 strain growth, BacTiter-Glo luminescence, 24 h;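 active = inhibition of 40% or more at the single tested concentration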;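 also: wild-type TIM10 isogenic control strain grown at permissive 25 °C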
tim10-1 inh: tim10-1 yeast growth inhibition. AID 463190. inhibition, % at 20 µM. 330,000 tested, 2.2% active. S. cerevisiae tim10-1 ts strain growth, BacTiter-Glo, 24 h;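 active = inhibition of at least 40%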;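 also: mutant grown at 25 °C; 0% = DMSO wells with yeast and 100% = wells holding no yeast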
NALP1 yeast inh: inhibitors of NALP1 inflammasome in yeast. inhibition, % at 10 µM. 280,000 tested, 0.61% active. S. cerevisiae NALP1/ASC/caspase-1 growth, X-gal OD620, 72 h. AID 2071; in the data active = inhibition mostly above about 24%, no sharp cut-off; inactive = mostly below about 32%
NLRP3 yeast inh: inhibitors of NALP3 inflammasome in yeast | inhibition, % at 10 µM | 330,000 tested, 0.39% active | Yeast reconstituted NLRP3/ASC/caspase-1, beta-gal luminescence, 24 h;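 active = inhibition of 50% or more; inactive = inhibition below 50%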;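 also: plate controls were induced DMSO wells for no effect and uninduced yeast grown without galactose for full effect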
tim23-1 inh: inhibits growth of tim23-1 mutant yeast; 330,000 tested, 1.3% active; S. cerevisiae tim23-1 growth, BacTiter-Glo luminescence, 24 h; inhibition, % at 20 µM;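 active = growth inhibition of the mutant yeast at or above 50%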;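 also: temperature-sensitive mutant grown at 25 °C; plate controls were DMSO-treated mutant yeast for no effect and medium wells lacking yeast for full effect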
PfHsp90 set2: reduces growth (ATP signal) of yeast expressing P. falciparum Hsp90 | S. cerevisiae expressing PfHsp90, BacTiter-Glo ATP, 48 h; yeast lacking PDR1 and PDR3 efflux regulators | inhibition, % at 9.4 µM | 310,000 tested, 0.32% active | AID 504621;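 active = every replicate shows inhibition above about 80%, whatever the replicate mean, limit read from the data; inconclusive = mean inhibition reaches the set limit but some replicate falls short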;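 also: 0% = DMSO neutral controls and 100% = 20 µM radicicol positive controls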
tim23-1 confirm: confirmation of tim23-1 mutant yeast growth inhibitors. 4,400 tested, 83% active. inhibition, % at 20 µM. AID 463218. shares compounds with tim23-1 inh. S. cerevisiae tim23-1 growth, BacTiter-Glo luminescence, 24 h;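 active = inhibition above about 39% in either of two replicate wells at 20 µM, limit read from the data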;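 also: temperature-sensitive tim23-1 mutant grown at 25 °C; 0% = DMSO wells with yeast and 100% = medium wells without yeast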
* hit, by the source's call; ? = inconclusive; · = not tested or not shown; ! = repeats disagree. The list is not random: actives were taken first. Their share in the collection is about 4.2%.

SMILES	TIM10 inh	tim10-1 inh	NALP1 yeast inh	NLRP3 yeast inh	tim23-1 inh	PfHsp90 set2	tim23-1 confirm
Fc1ccc(/C=N/n2c(C3CCCCC3)n[nH]c2=S)cc1	34	35	10	22	71*	-4	32
C(=N\Nc1nc2ccccc2[nH]1)/c1ccccc1	28	15	-6	7	-1	13	·
CCOC(=O)c1ccc(NC(=O)CSc2nc(=O)n3cccc(C)c3n2)cc1	-6	22	·	-8	52*	·	50*
CC(c1ccccc1)n1c(-c2cccs2)nc2c(c(=O)c3ccccc3n2C)c1=O (stereo not given)	31	-1	·	32	51*	·	33
CC(=O)Oc1ccc2c(=O)c(/C=N/c3cc(=O)[nH]c(=S)[nH]3)coc2c1	3	-15	9	16	2	-33	·
S=C1NC2=C(CCC/C2=C\c2ccccc2)C(c2ccccc2)N1 (stereo not given)	16	25	23	-12	14	-14	·
CNC(=S)N/N=C/c1ccc(-c2ccc(Cl)c([N+](=O)[O-])c2)o1	3	7	13	22	-8	4	·
COc1ccc(-c2cc(C3CCN(c4ccc(C(C)=O)cc4[N+](=O)[O-])CC3)[nH]n2)cc1	29	35	6	27	21	-180	·
O=C(NCCc1ccccc1)c1cccc2c1C(=O)N(C1CCCCC1)C2	24	26	26	12	51*	-12	39
CCOC(=O)c1ccc(N=c2sc(C(=O)OC)cc(=O)n2-c2ccc(C(=O)OCC)cc2)cc1	24	15	33	9	20	-21	·
COc1ccc(CC(=O)NNS(=O)(=O)c2ccc([N+](=O)[O-])cc2)cc1OC	-15	11	12	16	-6	-10	·
Oc1ccccc1/C=N/NC(=S)NC1CC2C=CC1C2 (stereo not given)	40	18	18	-9	69*	-46	46*
COc1ccc(-n2cnc3cc(C(=O)NCCN4CCOCC4)ccc32)cc1	9	-6	5	11	6	9	·
c1ccc2cc(OCc3nc4ccccc4[nH]3)ccc2c1	27	22	3	44	52*	7	30
CC1(C)Cc2c(sc(NC(=O)C(=O)N3CCCC3)c2C(=O)O)CO1	2	-16	16	5	-6	4	·
O=C(CN(C1CCCCC1)S(=O)(=O)c1ccc(F)cc1)NCCCO	10	3	15	10	22	-21	·
COc1cc(C(=O)Nc2ccccc2N2CCCCC2)cc(OC)c1OC	23	25	13	21	42	-6	·
O=C(Nc1nc2c(F)cccc2s1)c1ccco1	22	32	-3	37	55*	17	54*
COc1ccc(OC)c(CN2CCN(c3ccc(S(=O)(=O)N4CCCC4)cn3)CC2)c1	-3	16	·	3	15	-13	·
COc1ccc(-c2ccc3oc(-c4ccc(OC)cc4)c(-c4ccc(OC)cc4)c3c2)cc1	-6	11	·	-3	-2	-12	·
CN(C)c1ccc(/C=N/n2c(C3CCCCC3)n[nH]c2=S)cc1	9	14	-6	28	50*	-5	33
CC(C)(C)C(=O)N1CCN(c2ncnc3scc(-c4ccccc4)c23)CC1	26	31	7	13	51*	-20	29
CSc1ccccc1OCc1cc(C(=O)N2CCCC(C)C2)no1 (stereo not given)	0	19	9	24	14	-16	·
N#C/C(=C\c1cccs1)C(=O)c1ccccc1Cl	19	16	3	8	62*	·	57*
CN(C)S(=O)(=O)N1CCC(Oc2cccc(C(=O)N3CCCCCCC3)c2)CC1	14	14	6	11	17	10	·
SMILES	TIM10 inh	tim10-1 inh	NALP1 yeast inh	NLRP3 yeast inh	tim23-1 inh	PfHsp90 set2	tim23-1 confirm
COCCCNC(=O)c1ccc(OC)c(OC2CCN(C(C)C)CC2)c1	-5	3	23	12	-10	7	·
CN(CC(=O)Nc1ccccc1C(F)(F)F)C(=O)CSCc1ccccc1	-4	2	·	4	5	·	·
Cc1ccc2cc(C=O)c(Cl)nc2c1	31	13	-12	23	50*	-25	48*
COc1ccc(C(=O)N2CCc3ccc(NC(=O)c4ccccn4)cc3C2)cc1F	2	37	14	5	52*	10	40*
CC(C)N1C(=O)N(c2cccc(Cl)c2)C(C)(O)CC1(C)C (stereo not given)	-6	15	19	15	20	-43	·
CC(=O)Nc1ccc(S(=O)(=O)NCc2nc(-c3ccccc3C)no2)cc1	3	-2	9	17	13	7	·
CC(=O)c1ccccc1OC(=O)COc1ccc(Cl)cc1C	25	21	-5	-4	54*	-19	46*
COc1ccc(-c2cc(-c3ccccc3O)[nH]n2)cc1	25	22	9	15	69*	25	62*
Cc1onc(-c2ccccc2)c1C(=O)NC(=S)Nc1sc2c(c1C#N)CCC(C)C2 (stereo not given)	36	38	22	9	36	-19	·
Oc1c(C(c2ccccc2Cl)N2CCCC2)ccc2cccnc12 (stereo not given)	10	25	26	24	65*	119*	59*
O=C(Nc1nc2ccccc2[nH]1)c1ccc(OC(F)F)cc1	24	-16	10	27	63*	20	59*
Cc1cc2c3c(c1)C(C)CC(C)(C)N3C(=O)C2=O (stereo not given)	22	33	16	8	53*	1	55*
Nc1nnc(SCc2c(F)cccc2Cl)s1	-6	-15	6	27	0	-4	·
COc1ccc(CC(=O)Nc2c3c(nn2-c2ccccc2C)CS(=O)C3)cc1 (stereo not given)	-12	14	-8	0	97*	25	4
CN(Cc1ccccc1)C(=S)NC(=O)c1cccs1	24	33	11	34	51*	-32	36
COc1ccc(C2=NS(=O)(=O)N(C)C(C(=O)NCc3ccc(F)cc3)=C2)cc1OC	-16	-9	30	5	10	12	·
Cc1ccc(-c2c3c(nc4sc(C(N)=O)c(N)c24)CCCC3)o1	2	36	27	-2	50*	7	48*
CC(C)Cn1c(-c2ccco2)nc2c(c(=O)c3ccccc3n2C)c1=O	25	34	25	19	50*	·	35
CCCCC1NC(=S)N(C2CCCCC2)C1=O (stereo not given)	33	8	7	-12	58*	-18	22
N#CC1(NC(=O)Cn2ncc(Cl)c(Cl)c2=O)CCCCC1	-5	0	·	-2	-13	-5	·
O=C(c1ccc2oc(Cc3ccc(Cl)cc3)nc2c1)N1CC[C@H](O)C1	4	-10	11	-4	10	-35	·
CC(C)CC(OC(=O)c1nsc(Cl)c1Cl)C(=O)NCC1CCCO1 (stereo not given)	-8	14	17	8	9	-78	·
